# Active and inactive are the calls of the source. How the source made its calls: active means hit-call score of the fitted dose curve at least 0.9, where 1 is the maximum; inactive means score below 0.9.
# Experiments:
# [1] = molecular target: Aryl hydrocarbon receptor (Homo sapiens) (UniProt P35869); test: ATG_Ahr_CIS: Attagene CIS-FACTORIAL HepG2 Assay for human Aryl Hydrocarbon Receptor (Ahr) (AID 2282930); settings: HepG2 AhR cis-factorial reporter transcription; actives raise or lower the signal
# Chain of Aryl hydrocarbon receptor (Homo sapiens) (P35869 whole entry, looked up): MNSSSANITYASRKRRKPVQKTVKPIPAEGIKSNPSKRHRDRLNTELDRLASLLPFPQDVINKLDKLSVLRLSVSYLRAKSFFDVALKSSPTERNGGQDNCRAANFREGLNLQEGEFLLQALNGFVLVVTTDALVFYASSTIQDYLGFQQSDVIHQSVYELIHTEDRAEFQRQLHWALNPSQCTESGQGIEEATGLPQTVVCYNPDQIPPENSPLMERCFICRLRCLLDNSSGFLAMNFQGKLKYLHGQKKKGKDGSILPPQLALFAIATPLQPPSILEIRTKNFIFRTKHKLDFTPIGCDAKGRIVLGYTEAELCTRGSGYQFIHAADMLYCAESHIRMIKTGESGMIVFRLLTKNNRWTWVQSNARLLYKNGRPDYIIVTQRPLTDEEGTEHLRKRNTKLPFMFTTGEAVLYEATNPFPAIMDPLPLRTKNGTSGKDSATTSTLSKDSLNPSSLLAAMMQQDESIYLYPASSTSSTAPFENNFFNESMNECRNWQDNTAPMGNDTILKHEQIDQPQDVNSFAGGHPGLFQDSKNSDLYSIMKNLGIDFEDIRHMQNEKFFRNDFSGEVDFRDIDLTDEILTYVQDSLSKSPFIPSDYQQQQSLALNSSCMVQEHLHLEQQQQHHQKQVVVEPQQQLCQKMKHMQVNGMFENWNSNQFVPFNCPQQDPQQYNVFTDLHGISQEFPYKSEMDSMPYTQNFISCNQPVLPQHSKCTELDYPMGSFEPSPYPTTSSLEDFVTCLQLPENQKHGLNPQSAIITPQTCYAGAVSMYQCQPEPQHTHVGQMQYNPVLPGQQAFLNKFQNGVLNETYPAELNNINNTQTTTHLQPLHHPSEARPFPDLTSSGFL
# How it was run: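 Following 24 h of chemical dosing, transfected HepG2 liver cells with cis-driven reporter units were lysed for RNA; reporter mRNA was quantified via RT-PCR and capillary electrophoresis, and responses fitted bidirectionally from DMSO.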
# [2] = ATG_BRE_CIS: Attagene CIS-FACTORIAL HepG2 Assay for human Bone Morphogenetic Protein (BMP) Response Element (BRE) (AID 2282933); settings: HepG2 BMP response element reporter, Attagene transcription factor profiling; actives raise or lower the signal
# How it was run: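 A HepG2 multiplex reporter system measured inducible reporter mRNA 24 h post-dosing. Detection: RT-PCR, 6-FAM primer extension, HpaI digestion, capillary electrophoresis. Activity fitted bidirectionally relative to DMSO.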
# [3] = ATG_FoxO_CIS: Attagene CIS-FACTORIAL HepG2 Assay for human Forkhead box O (FoxO) (AID 2282943); settings: HepG2 Attagene cis-reporter, FoxO element, mRNA; actives raise or lower the signal
# How it was run: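 24 h chemical exposure, HepG2 with transient cis-MRTU transfection. RNA extraction, oligo(dT) RT, reporter-specific PCR, primer-extension labelling, HpaI digestion, CE fragment analysis; bidirectional fit, DMSO baseline.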
# [4] = molecular target: Hypoxia-inducible factor 1-alpha (Homo sapiens) (UniProt Q16665); test: ATG_HIF1a_CIS: Attagene CIS-FACTORIAL HepG2 Assay for human Hypoxia Inducible Factor 1 (HIF1A) (AID 2282951); settings: HepG2 Attagene cis-factorial HIF1a reporter transcription; actives raise or lower the signal
# Chain of Hypoxia-inducible factor 1-alpha (Homo sapiens) (Q16665 whole entry, looked up): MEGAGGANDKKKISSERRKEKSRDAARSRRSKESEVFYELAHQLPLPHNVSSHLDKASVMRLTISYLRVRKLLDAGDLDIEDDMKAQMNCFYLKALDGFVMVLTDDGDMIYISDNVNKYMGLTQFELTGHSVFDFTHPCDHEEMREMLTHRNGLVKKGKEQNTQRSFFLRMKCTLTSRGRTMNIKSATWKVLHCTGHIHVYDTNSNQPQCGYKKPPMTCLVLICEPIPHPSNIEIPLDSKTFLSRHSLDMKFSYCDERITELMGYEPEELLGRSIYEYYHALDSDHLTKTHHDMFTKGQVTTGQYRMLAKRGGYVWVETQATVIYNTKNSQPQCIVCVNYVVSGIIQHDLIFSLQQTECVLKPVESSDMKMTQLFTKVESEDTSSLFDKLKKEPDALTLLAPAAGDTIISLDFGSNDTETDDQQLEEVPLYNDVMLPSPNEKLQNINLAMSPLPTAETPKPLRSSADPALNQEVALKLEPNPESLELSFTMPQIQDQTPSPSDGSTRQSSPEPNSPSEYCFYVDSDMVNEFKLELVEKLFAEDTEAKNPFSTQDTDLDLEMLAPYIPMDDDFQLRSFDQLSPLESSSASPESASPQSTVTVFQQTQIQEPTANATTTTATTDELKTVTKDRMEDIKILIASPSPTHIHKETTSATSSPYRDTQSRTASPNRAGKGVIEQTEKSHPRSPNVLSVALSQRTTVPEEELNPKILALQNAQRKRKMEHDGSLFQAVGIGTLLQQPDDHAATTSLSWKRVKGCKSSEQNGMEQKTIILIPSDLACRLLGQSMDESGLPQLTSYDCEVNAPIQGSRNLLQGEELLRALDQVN
# How it was run: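 HepG2 cells transiently transfected with multiple cis-regulated reporter transcription units measure endogenous transcription factor activity. After 24 h exposure, reporter mRNA is quantified by RT-PCR with 6-FAM labelling, HpaI digestion and capillary electrophoresis. Bidirectional fitting against DMSO.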
# [5] = molecular target: Heat shock factor protein 1 (Homo sapiens) (UniProt Q00613); test: ATG_HSE_CIS: Attagene CIS-FACTORIAL HepG2 Assay for human Heat Shock Transcription Factor 1 (HSE) (AID 2282953); settings: HepG2 HSE cis-reporter, Attagene RNA transcription; actives raise or lower the signal
# Chain of Heat shock factor protein 1 (Homo sapiens) (Q00613 whole entry, looked up): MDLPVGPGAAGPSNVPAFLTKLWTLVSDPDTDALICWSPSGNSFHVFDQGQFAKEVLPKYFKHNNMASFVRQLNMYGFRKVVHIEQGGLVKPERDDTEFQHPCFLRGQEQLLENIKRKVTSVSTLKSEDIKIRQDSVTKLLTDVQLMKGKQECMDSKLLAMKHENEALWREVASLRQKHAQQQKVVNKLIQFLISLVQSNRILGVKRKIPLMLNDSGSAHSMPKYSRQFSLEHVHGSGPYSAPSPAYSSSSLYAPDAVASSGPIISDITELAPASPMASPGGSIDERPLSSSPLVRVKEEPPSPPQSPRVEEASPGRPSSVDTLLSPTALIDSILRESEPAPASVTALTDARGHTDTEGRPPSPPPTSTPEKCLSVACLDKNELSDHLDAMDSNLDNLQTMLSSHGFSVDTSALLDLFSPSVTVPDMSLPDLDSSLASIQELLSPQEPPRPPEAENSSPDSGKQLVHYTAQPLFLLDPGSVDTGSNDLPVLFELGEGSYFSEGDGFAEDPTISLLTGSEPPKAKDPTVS
# How it was run: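 Liver-derived HepG2 cells carry transiently introduced multiple reporter units governed by cis promoters. Reporter RNA measured 24 h post-dose through reverse transcription, PCR amplification, fluorescent labelling and capillary electrophoresis, normalised to DMSO.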
# [6] = ATG_RORE_CIS: Attagene CIS-FACTORIAL HepG2 Assay for human RAR-related Orphan Receptor Element (RORE) (AID 2282959); settings: HepG2 Attagene cis-factorial RORE reporter, mRNA; actives raise or lower the signal
# How it was run: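 HepG2 cells carrying transiently transfected cis-regulated reporter units; RORE-driven reporter mRNA quantified 24 h post-dosing by RT-PCR, 6-FAM primer extension, HpaI digestion and capillary electrophoresis. Bidirectional fit versus DMSO.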
# [7] = ATG_Sox_CIS: Attagene CIS-FACTORIAL HepG2 Assay for human SRY-box transcription factor (SOX) (AID 2282960); settings: HepG2 Attagene cis-factorial SOX reporter, mRNA; actives raise or lower the signal
# How it was run: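 HepG2 cells transiently transfected with multiple cis-regulated reporter units, then dosed for 24 h. Reporter mRNA quantified by RT-PCR, fluorescent labelling, HpaI digestion and capillary electrophoresis; bidirectional fit versus DMSO.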
# [8] = ATG_SREBP_CIS: Attagene CIS-FACTORIAL HepG2 Assay for human Sterol Regulatory Element Binding (SREBP) (AID 2282962); settings: HepG2 Attagene cis-factorial SREBP reporter, mRNA; actives raise or lower the signal
# How it was run: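 Readout: fluorescent reporter-transcript peaks resolved by capillary electrophoresis after RT-PCR. Cells were human HepG2 carrying transfected cis-promoter reporter constructs, dosed for 24 h. Gain or loss of signal was fitted against DMSO controls.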
# [9] = molecular target: Signal transducer and activator of transcription 3 (Homo sapiens) (UniProt P40763); test: ATG_STAT3_CIS: Attagene CIS-FACTORIAL HepG2 Assay for human Signal Transducer and Activator of Transcription 3 (STAT3) (AID 2282963); settings: HepG2, Attagene cis-factorial STAT3 reporter transcription; actives raise or lower the signal
# Chain of Signal transducer and activator of transcription 3 (Homo sapiens) (P40763 whole entry, looked up): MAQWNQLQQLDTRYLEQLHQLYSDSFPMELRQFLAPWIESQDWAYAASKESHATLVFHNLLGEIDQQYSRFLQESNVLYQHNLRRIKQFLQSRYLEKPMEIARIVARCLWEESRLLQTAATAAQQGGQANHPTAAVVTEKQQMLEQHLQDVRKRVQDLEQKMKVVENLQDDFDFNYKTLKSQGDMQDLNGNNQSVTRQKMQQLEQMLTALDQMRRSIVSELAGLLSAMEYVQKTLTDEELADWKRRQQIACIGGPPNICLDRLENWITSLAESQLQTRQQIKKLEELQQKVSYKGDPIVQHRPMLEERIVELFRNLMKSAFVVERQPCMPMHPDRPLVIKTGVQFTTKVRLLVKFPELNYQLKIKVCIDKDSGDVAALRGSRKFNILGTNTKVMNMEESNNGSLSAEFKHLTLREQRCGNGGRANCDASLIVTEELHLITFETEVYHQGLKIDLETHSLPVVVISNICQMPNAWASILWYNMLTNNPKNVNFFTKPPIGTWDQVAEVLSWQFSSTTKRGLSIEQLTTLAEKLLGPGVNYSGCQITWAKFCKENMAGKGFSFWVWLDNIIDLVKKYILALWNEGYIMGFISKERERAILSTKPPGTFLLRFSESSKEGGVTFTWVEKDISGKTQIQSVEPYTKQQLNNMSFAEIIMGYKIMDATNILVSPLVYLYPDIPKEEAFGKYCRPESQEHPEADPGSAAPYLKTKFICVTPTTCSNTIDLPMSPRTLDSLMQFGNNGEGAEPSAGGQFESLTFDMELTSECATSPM
# How it was run: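 Uses human liver HepG2 transiently carrying cis-regulated reporter transcription units. Following 24 h dosing, reporter mRNA induction was detected by RT-PCR and capillary electrophoresis, analysed bidirectionally versus DMSO.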
# [10] = ATG_TA_CIS: Attagene CIS-FACTORIAL HepG2 Assay for human TA Basal Promoter (AID 2282964); settings: HepG2 Attagene CIS-factorial TA basal promoter reporter; actives raise or lower the signal
# How it was run: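 Background internal-marker endpoint from a 52-component HepG2 cis-reporter panel. Cells treated 24 h; reporter transcripts quantified via RT-PCR and CE fluorescence against DMSO baseline.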
# [11] = ATG_TCF_b_cat_CIS: Attagene CIS-FACTORIAL HepG2 Assay for human T-Cell-Factor with beta-catenin (TCF/b-cat) (AID 2282965); settings: HepG2 TCF/beta-catenin cis-reporter transcription, actives raise or lower the signal
# How it was run: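 In this cis-format system, transfected HepG2 cells report endogenous transcription factor activity. Readout after 24 h exposure is reporter transcript abundance from RT-PCR and capillary electrophoresis, analysed for gain or loss of signal versus DMSO.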
# [12] = ATG_TGFb_CIS: Attagene CIS-FACTORIAL HepG2 Assay for human Transforming Growth Factor (TGF) (AID 2282967); settings: HepG2 Attagene CIS TGFb reporter, mRNA transcription; actives raise or lower the signal
# How it was run: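 Liver HepG2 line, cis-factorial reporter panel, 24 h dosing. Quantitation: RT-PCR products labeled with 6-FAM, cut with HpaI, resolved by capillary electrophoresis; DMSO-referenced bidirectional analysis.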
# [13] = molecular target: X-box-binding protein 1 (Homo sapiens) (UniProt P17861); test: ATG_Xbp1_CIS: Attagene CIS-FACTORIAL HepG2 Assay for human X-box Binding Protein 1 (XBP1) (AID 2282972); settings: HepG2 XBP1 cis-element reporter, Attagene multiplex; actives raise or lower the signal
# How it was run: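 Read-out: fluorescent reporter mRNA fragments resolved by capillary electrophoresis after RT-PCR. Human HepG2 liver cells carried transfected cis-promoter reporter units and were exposed to chemicals for 24 hours. Gain or loss of signal fitted relative to DMSO baseline.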
# [14] = molecular target: Transcriptional activator Myb (Homo sapiens) (UniProt P10242); test: ATG_Myb_CIS: Attagene CIS-FACTORIAL HepG2 Assay for human Myeloblastosis (Myb) Proto-Oncogene Transcription Factor (AID 2282986); settings: HepG2 Attagene CIS-FACTORIAL Myb reporter transcription; actives raise or lower the signal
# Chain of Transcriptional activator Myb (Homo sapiens) (P10242 whole entry, looked up): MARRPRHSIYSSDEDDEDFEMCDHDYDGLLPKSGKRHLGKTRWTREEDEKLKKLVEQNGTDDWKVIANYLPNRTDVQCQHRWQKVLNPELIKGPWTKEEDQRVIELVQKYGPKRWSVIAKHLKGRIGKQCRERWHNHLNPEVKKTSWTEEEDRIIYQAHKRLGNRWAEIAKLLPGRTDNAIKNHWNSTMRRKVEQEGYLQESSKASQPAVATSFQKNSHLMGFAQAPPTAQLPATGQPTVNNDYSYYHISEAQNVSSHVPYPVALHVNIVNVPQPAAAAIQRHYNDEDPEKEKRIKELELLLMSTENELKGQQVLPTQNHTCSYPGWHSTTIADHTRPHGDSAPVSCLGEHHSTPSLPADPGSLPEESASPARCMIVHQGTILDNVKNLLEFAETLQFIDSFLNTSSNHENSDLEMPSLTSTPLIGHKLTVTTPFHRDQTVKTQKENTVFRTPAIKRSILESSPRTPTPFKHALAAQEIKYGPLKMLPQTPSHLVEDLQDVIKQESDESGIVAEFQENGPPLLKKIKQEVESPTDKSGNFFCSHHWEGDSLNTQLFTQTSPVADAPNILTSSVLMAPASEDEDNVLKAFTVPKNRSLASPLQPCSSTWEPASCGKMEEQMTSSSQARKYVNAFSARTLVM
# How it was run: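 Transiently transfected HepG2 cells carrying a multiplexed cis-promoter reporter set report endogenous Myb activity after 24 h compound exposure. Reporter mRNA is read by RT-PCR with capillary electrophoresis of fluorescent products, fitted bidirectionally against DMSO.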
# [15] = molecular target: Nuclear respiratory factor 1 (Homo sapiens) (UniProt Q16656); test: ATG_NRF1_CIS: Attagene CIS-FACTORIAL HepG2 Assay for human Nuclear Respiratory Factor 1 (NRF1) Orphan Gene (AID 2282987); settings: HepG2 NRF1 cis-element reporter, Attagene multiplex; actives raise or lower the signal
# Chain of Nuclear respiratory factor 1 (Homo sapiens) (Q16656 whole entry, looked up): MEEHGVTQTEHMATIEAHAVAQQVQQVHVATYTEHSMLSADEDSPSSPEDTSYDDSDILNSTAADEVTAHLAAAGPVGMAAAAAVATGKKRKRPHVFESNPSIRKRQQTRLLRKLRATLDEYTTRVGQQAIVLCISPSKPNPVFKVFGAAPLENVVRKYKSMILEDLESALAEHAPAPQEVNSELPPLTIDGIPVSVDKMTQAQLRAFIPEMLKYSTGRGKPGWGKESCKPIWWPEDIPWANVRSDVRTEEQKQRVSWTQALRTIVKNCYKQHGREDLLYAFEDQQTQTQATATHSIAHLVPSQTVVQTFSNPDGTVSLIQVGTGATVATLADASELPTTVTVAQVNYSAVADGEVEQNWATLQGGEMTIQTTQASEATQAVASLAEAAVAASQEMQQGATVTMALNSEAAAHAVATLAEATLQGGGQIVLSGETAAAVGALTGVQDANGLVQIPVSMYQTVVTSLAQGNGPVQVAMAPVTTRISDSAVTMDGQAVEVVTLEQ
# How it was run: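 HepG2 cells transiently transfected with multiple cis-regulated reporter units, exposed 24 h. Reporter mRNAs measured by RT-PCR, fluorescent labelling, HpaI digestion and capillary electrophoresis; bidirectional fitting against DMSO.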
# [16] = molecular target: Myc proto-oncogene protein (Homo sapiens) (UniProt P01106); test: ATG_Myc_CIS: Attagene CIS-FACTORIAL HepG2 Assay for human Myelocytomatosis (Myc) Proto-Oncogene Transcription Factor (AID 2282990); settings: HepG2, Attagene cis-reporter transcription factor activity; actives raise or lower the signal
# Chain of Myc proto-oncogene protein (Homo sapiens) (P01106 whole entry, looked up): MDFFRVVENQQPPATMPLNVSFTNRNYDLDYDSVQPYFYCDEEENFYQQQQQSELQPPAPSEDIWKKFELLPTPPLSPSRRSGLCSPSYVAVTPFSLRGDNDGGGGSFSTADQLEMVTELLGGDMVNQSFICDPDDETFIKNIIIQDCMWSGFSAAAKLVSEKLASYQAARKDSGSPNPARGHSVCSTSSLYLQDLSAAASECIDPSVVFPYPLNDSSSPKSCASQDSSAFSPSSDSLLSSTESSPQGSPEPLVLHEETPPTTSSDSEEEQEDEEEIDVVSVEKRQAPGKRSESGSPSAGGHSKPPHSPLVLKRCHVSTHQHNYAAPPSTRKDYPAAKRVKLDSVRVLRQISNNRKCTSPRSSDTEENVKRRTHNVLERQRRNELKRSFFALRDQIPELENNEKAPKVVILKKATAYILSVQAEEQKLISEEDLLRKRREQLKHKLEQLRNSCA
# How it was run: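 DMSO-normalised, bidirectionally fitted reporter mRNA signal. HepG2 cells transfected with cis reporter constructs, treated 24 h; transcripts detected by RT-PCR, 6-FAM primer extension and CE.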
# [17] = ATG_NRF2_ARE_CIS: Attagene CIS-FACTORIAL HepG2 Assay for human Nuclear Factor Erythroid 2 Related Factor 2 (NFR2) response to Antioxidant Response Elements (ARE) (AID 2282992); settings: HepG2 Attagene ARE/NRF2 reporter, transcription factor activity; actives raise or lower the signal;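 on AC50: reporter mRNA level measured by RT-PCR and capillary electrophoresis fluorescence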
# How it was run: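 Readout: reporter mRNA quantified by RT-PCR plus FAM-labelled primer extension, HpaI digestion and capillary electrophoresis, 24 h after dosing transfected HepG2 cells. Gain or loss of signal is fitted bidirectionally against DMSO baseline.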
# [18] = ATG_Oct_MLP_CIS: Attagene CIS-FACTORIAL HepG2 Assay for human Octamer-Binding Transcription Factor (Oct) (AID 2282993); settings: HepG2 Attagene cis-factorial Oct reporter, mRNA; actives raise or lower the signal
# How it was run: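 Using HepG2 cells bearing transfected cis-reporter constructs, mRNA induction was read after 24 h by fluorescent RT-PCR and capillary electrophoresis, with DMSO defining baseline for gain- or loss-of-signal fits.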
# [19] = molecular target: Cellular tumor antigen p53 (Homo sapiens) (UniProt P04637); test: ATG_p53_CIS: Attagene CIS-FACTORIAL HepG2 Assay for human p53 Transcription Factor (AID 2282994); settings: HepG2 p53 cis-element reporter, Attagene mRNA; actives raise or lower the signal
# Chain of Cellular tumor antigen p53 (Homo sapiens) (P04637 whole entry, looked up): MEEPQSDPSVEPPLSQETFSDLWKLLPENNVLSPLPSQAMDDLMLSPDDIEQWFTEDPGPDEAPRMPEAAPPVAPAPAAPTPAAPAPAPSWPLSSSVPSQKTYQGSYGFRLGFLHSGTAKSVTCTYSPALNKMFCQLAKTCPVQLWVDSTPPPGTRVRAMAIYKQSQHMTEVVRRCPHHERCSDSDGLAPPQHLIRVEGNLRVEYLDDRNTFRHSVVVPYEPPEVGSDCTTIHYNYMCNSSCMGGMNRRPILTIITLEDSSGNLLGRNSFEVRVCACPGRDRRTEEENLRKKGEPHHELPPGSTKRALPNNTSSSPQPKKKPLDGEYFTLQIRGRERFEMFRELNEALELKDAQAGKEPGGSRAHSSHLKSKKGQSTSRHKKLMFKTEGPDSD
# How it was run: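 Read-out: reporter mRNA by RT-PCR plus capillary electrophoresis with fluorescence detection. Human HepG2 liver cells carried transfected multi-reporter cis-element constructs, dosed 24 h. Gain or loss of signal fitted bidirectionally against DMSO control.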
# [20] = ATG_E_Box_CIS: Attagene CIS-FACTORIAL HepG2 Assay for human Enhancer Box (E-box) (AID 2282936); settings: HepG2 E-box cis-reporter transcription, actives raise or lower the signal
# How it was run: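 Measured 24 h post-dosing in HepG2 cells transfected with multiple cis-regulated reporter units, signal being reporter mRNA induction detected by fluorescent RT-PCR with capillary electrophoresis; gain or loss fitted against DMSO.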
smiles,measurement,setting,value
CCc1cc(C)cc(CC)c1-c1c(OC(=O)C(C)(C)C)n2n(c1=O)CCOCC2,outcome,[1],inactive
same,outcome,[2],inactive
same,outcome,[3],inactive
same,outcome,[4],inactive
same,outcome,[5],inactive
same,outcome,[6],inactive
same,outcome,[7],inactive
same,outcome,[8],inactive
same,outcome,[9],inactive
same,outcome,[10],inactive
same,outcome,[11],inactive
same,outcome,[12],inactive
same,outcome,[13],inactive
same,outcome,[14],inactive
same,outcome,[15],inactive
same,outcome,[16],inactive
same,outcome,[17],inactive
same,outcome,[18],inactive
same,outcome,[19],inactive
C=COCCCl,outcome,[1],inactive
same,outcome,[2],inactive
same,outcome,[20],inactive
same,outcome,[3],inactive
same,AC50,[4],48.5 µM (active)
same,outcome,[5],inactive
same,outcome,[6],inactive
same,outcome,[7],inactive
same,outcome,[8],inactive
same,outcome,[9],inactive
same,outcome,[10],inactive
same,outcome,[11],inactive
same,outcome,[12],inactive
same,outcome,[13],inactive
same,outcome,[14],inactive
same,outcome,[15],inactive
same,outcome,[16],inactive
same,outcome,[17],inactive
same,outcome,[18],inactive
same,outcome,[19],inactive
N#CC(c1ccccc1)c1ccccc1,outcome,[3],inactive
same,outcome,[4],inactive
same,outcome,[5],inactive
same,outcome,[6],inactive
same,outcome,[7],inactive
same,outcome,[8],inactive
same,outcome,[9],inactive
same,outcome,[10],inactive
same,outcome,[11],inactive
same,outcome,[12],inactive
same,outcome,[13],inactive
same,outcome,[14],inactive
same,outcome,[15],inactive
same,outcome,[16],inactive
same,AC50,[17],77.9 µM (active)
same,outcome,[18],inactive
same,outcome,[19],inactive
C[C@]12CCC(=O)C(O)=C1CC[C@@H]1[C@@H]2CC[C@]2(C)C(=O)CC[C@@H]12,AC50,[1],31.2 µM (active)
same,outcome,[2],inactive
same,outcome,[20],inactive
same,outcome,[3],inactive
same,outcome,[4],inactive
same,outcome,[5],inactive
same,outcome,[6],inactive
same,outcome,[7],inactive
same,AC50,[8],27.6 µM (active)
same,outcome,[9],inactive
same,outcome,[10],inactive
same,outcome,[11],inactive
same,outcome,[12],inactive
same,outcome,[13],inactive
same,outcome,[14],inactive
same,outcome,[16],inactive
same,AC50,[17],13.8 µM (active)
same,outcome,[18],inactive
same,outcome,[19],inactive

# Reference: PubChem BioAssay (EPA / NIEHS)
